Data reported in PubChem BioAssay (NCATS).
Results filed as inconclusive are left out. Calls of active or inactive are those of the source. Calls follow the shape of the dose curve; as a rule, active = well fitted curve in the direction sought with a large enough effect; inconclusive = small, poorly fitted or top-dose-only effect, or another doubt; inactive = no such curve, though single readings can be large; an effect the other way counts as inactive or inconclusive.

Tests used:
[1] = Cell Viability - LYMP2-003 (AID 965); details: LYMP2-003 lymphoblastoid cell viability; series mostly up to 92.2 µM;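 also: cells exposed to compounds for 24 h before reading; nearly all actives have a fitted effect of over 50% in size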
Method in brief: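 CellTiter-Glo luminescence quantified ATP loss after 24 h compound treatment of LYMP2-003 lymphoblastoid cells at 37 C. Titration series were fitted with the standard Hill equation to give AC50.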

[2] = Cell Viability - LYMP2-004 (AID 966); details: LYMP2-004 lymphoblastoid cell viability, qHTS; series mostly up to 92.2 µM; also: nearly all actives have a fitted effect of over 65% in size
Method in brief: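 Lymphoblastoid LYMP2-004 cells, 2500 per well, were preincubated for 5 hr and then treated with compound for 24 h at 37 C in complete medium. Viability was read as cellular ATP by CellTiter-Glo luminescence, and AC50 values were taken from Hill fits to concentration-response data.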

[3] = Cell Viability - LYMP2-009 (AID 968); details: LYMP2-009 lymphoblastoid cell viability; series mostly up to 92.2 µM; also: nearly all actives have a fitted effect of over 55% in size
[4] = Cell Viability - LYMP2-011 (AID 969); details: LYMP2-011 lymphoblastoid cells viability; series mostly up to 92.2 µM; also: nearly all actives have a fitted effect of over 60% in size
Method in brief: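 2500 cells/well in complete medium, compound-treated 24 h at 37 C. Viability read as intracellular ATP by CellTiter-Glo luminescence after 30 min at room temperature. AC50 from Hill fits of qHTS concentration-response data.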

[5] = Cell Viability - LYMP2-013 (AID 970); details: LYMP2-013 lymphoblastoid cells viability; series mostly up to 92.2 µM; also: nearly all actives have a fitted effect of over 55% in size
Method in brief: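 Human lymphoblastoid LYMP2-013 cells, 2500/well, treated 24 h at 37 C in complete medium; viability as intracellular ATP by CellTiter-Glo luminescence after 30 min. AC50 from Hill fits of qHTS concentration-response.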

[6] = Cell Viability - LYMP2-015 (AID 971); details: LYMP2-015 lymphoblastoid cell viability; series mostly up to 92.2 µM; also: nearly all actives have a fitted effect of over 55% in size
Method in brief: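 LYMP2-015 human lymphoblastoid cells (2500/well) in complete medium, compound-treated 24 h at 37 C; viability read as cellular ATP by CellTiter-Glo luminescence after 30 min at room temperature. AC50 from Hill-equation fits of qHTS concentration-response data.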

[7] = Cell Viability - LYMP2-017 (AID 972); details: LYMP2-017 lymphoblastoid cell viability; series mostly up to 92.2 µM; also: nearly all actives have a fitted effect of over 55% in size
Method in brief: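 LYMP2-017 human lymphoblastoid cells (2500/well) settled 5 hr at 37 C, then exposed to compound 24 hr at 37 C in complete medium. Viability taken as intracellular ATP by CellTiter-Glo luminescence after 30 min at RT; AC50 from Hill fits.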

[8] = Cell Viability - LYMP2-023 (AID 975); details: LYMP2-023 lymphoblastoid cell viability; series mostly up to 92.2 µM
Method in brief: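 LYMP2-023 human lymphoblastoid cells, 2500/well, preincubated 5 hr at 37 C, then compound-treated 24 hr at 37 C in complete medium. CellTiter-Glo luminescence (ATP) after 30 min at room temperature; AC50 from Hill-equation fits; tetraoctylammonium bromide positive control.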

[9] = Cell Viability - LYMP2-025 (AID 976); details: LYMP2-025 lymphoblastoid cell viability; series mostly up to 92.2 µM
Method in brief: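 Human lymphoblastoid LYMP2-025 cells, 2500/well, exposed 24 h at 37 C in complete medium in 1536-well qHTS. Viability as cellular ATP by CellTiter-Glo luminescence; AC50 from Hill fits of concentration-response data.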

[10] = Cell Viability - LYMP2-002 (AID 977); details: LYMP2-002 lymphoblastoid cell viability, qHTS; series mostly up to 92.2 µM
Method in brief: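 Cytotoxicity is scored as concentration-dependent loss of cellular ATP in a human lymphoblastoid line after 24 hr compound treatment at 37 C. AC50 is obtained by modelling concentration-response data with the Hill equation.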

[11] = Cell Viability - LYMP2-006 (AID 978); details: LYMP2-006 lymphoblastoid cell viability, qHTS; series mostly up to 92.2 µM; also: nearly all actives have a fitted effect of over 60% in size
Method in brief: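 Potency values are Hill-fit AC50s for decreases in intracellular ATP (CellTiter-Glo luminescence). LYMP2-006 lymphoblastoid cells, 2500 per well, were exposed to compound in complete culture medium for 24 hr at 37 C.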

[12] = Cell Viability - LYMP2-007 (AID 979); details: LYMP2-007 lymphoblastoid cell viability; series mostly up to 92.2 µM;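 also: cells exposed to compound for 24 h before reading; nearly all actives have a fitted effect of over 60% in size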
Method in brief: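 Human lymphoblastoid LYMP2-007 cells (2500/well) preincubated 5 h at 37 C, then treated 24 h at 37 C in complete medium. Viability by CellTiter-Glo ATP luminescence after 30 min at room temperature; AC50 from Hill fits.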

[13] = Cell Viability - LYMP2-008 (AID 980); details: LYMP2-008 lymphoblastoid cell viability, qHTS; series mostly up to 92.2 µM; also: nearly all actives have a fitted effect of over 60% in size
Method in brief: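 LYMP2-008 lymphoblastoid cells (2500/well) plated 5 h, then treated 24 h at 37 C in complete medium. Viability read as intracellular ATP by CellTiter-Glo luminescence after 30 min at room temperature; AC50 from Hill fits.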

[14] = Cell Viability - LYMP2-012 (AID 982); details: LYMP2-012 lymphoblastoid cell viability qHTS; series mostly up to 92.2 µM
[15] = Cell Viability - LYMP2-014 (AID 983); details: LYMP2-014 lymphoblastoid cells, viability qHTS; series mostly up to 92.2 µM; also: nearly all actives have a fitted effect of over 50% in size
Method in brief: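 LYMP2-014 human lymphoblastoid cells, 2500/well, treated 24 h at 37 C in complete medium; viability by CellTiter-Glo ATP luminescence after 30 min at room temperature. AC50 from Hill fits of qHTS concentration-response; tetraoctylammonium bromide positive control.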

[16] = Cell Viability - LYMP2-016 (AID 984); details: LYMP2-016 lymphoblastoid cell viability, qHTS; series mostly up to 92.2 µM; also: nearly all actives have a fitted effect of over 55% in size
Method in brief: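 Cytotoxicity was scored by luminescent ATP content (CellTiter-Glo) after 24 h compound exposure at 37 C of a human lymphoblastoid line at 2500 cells/well. Concentration-response data were fitted to the Hill equation for AC50.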

[17] = Cell Viability - LYMP2-018 (AID 985); details: LYMP2-018 lymphoblastoid cells, viability (qHTS); series mostly up to 92.2 µM;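 also: compound exposure lasted 24 hr at 37 °C; nearly all actives have a fitted effect of over 50% in size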
Method in brief: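 Human lymphoblastoid LYMP2-018 cells, 2500/well, settled 5 hr at 37 C then exposed to compound 24 hr at 37 C; intracellular ATP measured by CellTiter-Glo luminescence. AC50 from Hill-equation concentration-response fits.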

[18] = Cell Viability - LYMP2-020 (AID 986); details: series mostly up to 92.2 µM; also: nearly all actives have a fitted effect of over 55% in size
Method in brief: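 Human lymphoblastoid LYMP2-020 cells (2500/well) preincubated 5 h at 37 C, then treated 24 h at 37 C. Viability measured as intracellular ATP by CellTiter-Glo luminescence after 30 min at room temperature; AC50 from Hill fits.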

[19] = Cell Viability - LYMP2-026 (AID 989); details: LYMP2-026 lymphoblastoid cell viability, qHTS; series mostly up to 92.2 µM; also: nearly all actives have a fitted effect of over 50% in size
Method in brief: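 Human lymphoblastoid LYMP2-026 cells, 2500/well, exposed to compound 24 h at 37 C in complete medium. Viability as intracellular ATP by CellTiter-Glo luminescence; AC50 from Hill fits of qHTS concentration-response.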

[20] = Cell Viability - LYMP1-002 - Assay at 24 hr (AID 993); details: LYMP1-002 lymphoblastoid cells viability; series mostly up to 92.2 µM
Method in brief: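 Human lymphoblastoid LYMP1-002 cells (2500/well) treated 24 h at 37 °C; viability as intracellular ATP by CellTiter-Glo luminescence. Tetraoctylammonium bromide as positive control; AC50 from Hill-equation fits of qHTS concentration-response.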

Measured: outcome

C[C@@H]1C[C@H]2[C@@H]3CCC4=CC(=O)C=C[C@]4(C)[C@@]3(F)[C@@H](O)C[C@]2(C)[C@@]1(O)C(=O)CO
inactive: [1] | [2] | [3] | [4] | [5] | [6] | [7] | [8] | [9] | [10] | [11] | [12] | [13] | [14] | [15] | [16] | [17] | [18] | [19] | [20]
